The structures appear in SMILES notation. Values without a mark were called inactive. For part of these data: Measured potencies and affinities stand elsewhere. Active and inactive are the calls of the source. Unless noted, how the calls were made is not given here.

The nature of test [1]: antimalarial activity against Dd2 strain (AID 2302;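 active means growth inhibition above 50% at the single 2 µM test dose, taken to imply half-maximal potency below 2 µM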;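 further: 0% = DMSO untreated growth and 100% = chloroquine plus artemisinin killed control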). To be noted: P. falciparum Dd2 in RBCs, LDH growth readout, 72 h; at 2 µM; stronger effect = higher value.
Test [2] is described as follows: HepG2 cytotoxicity, primary screen, cytotoxicity control for P. falciparum antimalarial project, cell-based, ATP luminescence (AID 2303;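 active means inhibition above 50%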;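 further: 0% = DMSO wells and 100% = digitonin-killed cells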). To be noted: HepG2 viability, 24-48 h, at 10 µM, stronger effect = higher value.
Test [3] deals with L-lactate dehydrogenase (Plasmodium falciparum (isolate CDC / Honduras)) (UniProt Q27743). Kind of test: PfLDH activity inhibition – cell lysate, 3D7 strain, counter-screen for P. falciparum growth inhibition project (AID 2304).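 Further: 0% = vehicle and 100% = reference inhibitor.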 To be noted: P. falciparum 3D7 crude extract, LDH APAD/NBT absorbance; at 2 µM; stronger effect = higher value. On the technique in general: A counterscreen serves to expose hits that act by an unwanted route or on another target.

Test [4] in a line: inhibition of 3D7 malaria parasite growth – strain 3D7 (AID 2306).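 Further: 0% = DMSO wells and 100% = chloroquine plus artemisinin control wells.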 To be noted: P. falciparum 3D7 erythrocytic growth, LDH absorbance, 72 h; at 2 µM; stronger effect = higher value.
Test [5] has as its target Calcium-dependent protein kinase 1 (Plasmodium falciparum (isolate 3D7)) (UniProt P62344). The test is described as follows: PfCDPK1 kinase inhibitors, biochemical, TCAMS library (AID 1159585; cut-off not given, nearly all actives have IC50 up to about 0.98 µM;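 further: inhibitors leave more ATP so luminescence rises with inhibition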). To be noted: recombinant PfCDPK1, Kinase-Glo ATP depletion luminescence. (Kinase-Glo reads ATP consumption through a luciferase reaction.)
Test [6] addresses Plasmodium falciparum protein kinase 6 (PK6, PF3D7_1337100) (UniProt Q8IDW1). Kind of test: PfPK6 kinase inhibitors, biochemical, TCAMS library (AID 1159586). To be noted: recombinant PfPK6, Kinase-Glo ATP depletion luminescence.
The target in test [7] is Protein kinase 7 (PK7), Plasmodium falciparum 3D7 (PF3D7_0213400) (UniProt Q7YTF7). The test is described as follows: inhibition of Plasmodium PK7 catalytic activity – biochemical, TCAMS antimalarial set, Kinase-Glo luminescence (AID 1159587). To be noted: recombinant PfPK7, Kinase-Glo ATP depletion luminescence.
The target in test [8] is Calcium-dependent protein kinase 4 (Plasmodium falciparum (isolate 3D7)) (UniProt Q8IBS5). The test is described as follows: PfCDPK4 kinase inhibitors, biochemical, TCAMS library (AID 1159588; cut-off not given, nearly all actives have IC50 up to about 0.91 µM). To be noted: recombinant PfCDPK4, Kinase-Glo ATP depletion luminescence.
Calcium-dependent protein kinase 4 (Plasmodium falciparum (isolate 3D7)), sequence (Q8IBS5 whole entry, looked up): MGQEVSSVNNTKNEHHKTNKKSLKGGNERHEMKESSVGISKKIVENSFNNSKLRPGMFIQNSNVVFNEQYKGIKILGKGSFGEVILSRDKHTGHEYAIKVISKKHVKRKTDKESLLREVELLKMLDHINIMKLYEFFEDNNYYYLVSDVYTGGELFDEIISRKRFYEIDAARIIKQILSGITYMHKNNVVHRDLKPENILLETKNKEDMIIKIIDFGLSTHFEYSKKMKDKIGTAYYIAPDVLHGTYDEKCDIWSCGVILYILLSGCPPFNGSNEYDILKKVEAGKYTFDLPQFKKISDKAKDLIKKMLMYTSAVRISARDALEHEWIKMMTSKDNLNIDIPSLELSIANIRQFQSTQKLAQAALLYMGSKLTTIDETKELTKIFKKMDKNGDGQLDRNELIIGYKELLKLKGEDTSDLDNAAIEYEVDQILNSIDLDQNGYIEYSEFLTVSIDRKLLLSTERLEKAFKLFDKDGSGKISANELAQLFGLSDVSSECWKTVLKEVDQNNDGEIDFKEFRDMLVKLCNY

Calcium-dependent protein kinase 1 (Plasmodium falciparum (isolate 3D7)), sequence (P62344 whole entry, looked up): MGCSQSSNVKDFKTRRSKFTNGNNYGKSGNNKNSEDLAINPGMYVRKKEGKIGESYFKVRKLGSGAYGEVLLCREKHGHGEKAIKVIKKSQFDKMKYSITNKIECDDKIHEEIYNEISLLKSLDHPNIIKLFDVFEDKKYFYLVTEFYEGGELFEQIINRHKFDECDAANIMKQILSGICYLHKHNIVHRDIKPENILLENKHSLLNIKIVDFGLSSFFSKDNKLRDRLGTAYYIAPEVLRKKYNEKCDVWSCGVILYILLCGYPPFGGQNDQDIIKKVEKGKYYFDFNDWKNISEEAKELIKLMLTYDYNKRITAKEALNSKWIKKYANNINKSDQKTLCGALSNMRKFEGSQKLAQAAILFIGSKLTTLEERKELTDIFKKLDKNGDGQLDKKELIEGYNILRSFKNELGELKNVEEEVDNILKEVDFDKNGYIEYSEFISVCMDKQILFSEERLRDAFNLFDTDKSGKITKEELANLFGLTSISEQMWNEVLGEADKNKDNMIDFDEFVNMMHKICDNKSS
Plasmodium falciparum protein kinase 6 (PK6, PF3D7_1337100), sequence (Q8IDW1 1-305): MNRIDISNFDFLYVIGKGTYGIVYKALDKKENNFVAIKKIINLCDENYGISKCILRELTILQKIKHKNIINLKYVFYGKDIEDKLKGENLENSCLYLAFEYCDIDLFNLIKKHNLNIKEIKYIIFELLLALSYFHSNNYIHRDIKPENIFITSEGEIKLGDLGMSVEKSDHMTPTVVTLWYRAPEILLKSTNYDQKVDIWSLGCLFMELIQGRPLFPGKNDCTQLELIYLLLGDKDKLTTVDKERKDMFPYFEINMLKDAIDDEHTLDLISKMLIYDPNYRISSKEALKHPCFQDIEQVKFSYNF
Protein kinase 7 (PK7), Plasmodium falciparum 3D7 (PF3D7_0213400), sequence (Q7YTF7 1-343): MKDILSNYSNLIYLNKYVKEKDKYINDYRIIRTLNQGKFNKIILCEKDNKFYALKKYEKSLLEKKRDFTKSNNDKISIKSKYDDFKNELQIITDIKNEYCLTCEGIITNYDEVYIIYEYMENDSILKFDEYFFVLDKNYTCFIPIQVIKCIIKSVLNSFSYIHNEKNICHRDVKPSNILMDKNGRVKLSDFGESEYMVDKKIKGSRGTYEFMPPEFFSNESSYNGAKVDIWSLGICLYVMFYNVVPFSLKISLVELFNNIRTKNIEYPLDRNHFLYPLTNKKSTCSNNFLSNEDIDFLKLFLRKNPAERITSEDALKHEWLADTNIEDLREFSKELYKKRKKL
L-lactate dehydrogenase (Plasmodium falciparum (isolate CDC / Honduras)), sequence (Q27743 whole entry, looked up): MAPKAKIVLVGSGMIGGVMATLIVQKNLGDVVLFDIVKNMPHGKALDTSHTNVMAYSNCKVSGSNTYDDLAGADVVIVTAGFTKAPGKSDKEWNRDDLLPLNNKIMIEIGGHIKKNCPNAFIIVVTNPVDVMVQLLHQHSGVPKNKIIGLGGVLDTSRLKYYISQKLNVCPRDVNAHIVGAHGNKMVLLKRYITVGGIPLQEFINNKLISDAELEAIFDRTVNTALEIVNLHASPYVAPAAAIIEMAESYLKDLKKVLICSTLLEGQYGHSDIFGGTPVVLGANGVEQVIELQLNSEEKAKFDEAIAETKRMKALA

As to `CC(C)NC(=O)c1cccc(-c2ccc(OCCN3CCCC3c3cc4ccccc4[nH]3)cc2)c1` (centres undefined), the growth inhibition in test [1] was 34%; in test [4], 100% (active). The inhibition in test [2] was 25%; in test [3], -2%. The outcome in test [5], in test [6], in test [7] and in test [8] was inactive.
As to `CCCC(C)Nc1nc(C)cc(NCCC(=O)Nc2ccc(OC)cc2)n1` (centres undefined), the growth inhibition is 2% in test [1] and 97% (active) in test [4]. The inhibition in test [2] is 12%; in test [3], -1%. The outcome in test [5], in test [6], in test [7] and in test [8] was inactive.
Turning to `N#Cc1ccc(N2CCN(Cc3cccc(-c4cccc(-c5nc6ccc(C(F)(F)F)cc6[nH]5)c4)c3)CC2)nc1`, the growth inhibition was 50% (active) in test [1] and 99% (active) in test [4]. The inhibition was 15% in test [2] and 6% in test [3]. For the same compound, the outcome in test [5], in test [6], in test [7] and in test [8] was inactive.

The term inhibition denotes the relative decrease from the control value, in per cent.

(Values after PubChem BioAssay.)
